Reference: PubChem BioAssay (NCI)
This is part of a sample that, as a whole, favours compounds with a hit. Of some 83,000 tested, about 20% had one in any assay.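 Growth was measured after 48 h exposure to one concentration of compound in 96-well plates. Values under 10 count as active.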 Active and inactive are the calls of the source.

tested on: SR leukemia; assay: NCI-60 one-dose screen, 48 h (100 = growth as untreated, 0 = no growth, -100 = all killed); conditions: 10 µM unless noted

Q: With `CCOC(=O)C(=O)CC(=O)N1C(=S)NC(=O)C1CC(C)C` (stereo not given) as the molecule, how does the growth read?
A: The growth was 112% (inactive).

Q: `COC(=O)C(Cc1ccccc1)Nc1nc(NC(Cc2ccccc2)C(=O)OC)nc(N2CCOCC2)n1` (stereo not given) was tested. Which growth did it give?
A: Its growth is 100% (inactive).

Q: Which growth does the source give for `COc1c(N2CC3CCCNC3C2)c(F)cc2c(=O)c(C(=O)N/N=C/c3ccc(F)cc3)cn(C3CC3)c12` (stereo not given) here?
A: Its growth is -24.6% (active).

Q: For `CC(=O)C1=C(C)NC(NNC(N)=S)=NC1c1ccccc1` (stereo not given), which growth is on record?
A: Its growth is 112% (inactive).

Q: With `Cn1cc(-c2nnc(N)nc2-c2c[nH]c3ccc(F)cc23)c2cc(F)ccc21` as the molecule, how does the growth read?
A: The growth was 41.1% (inactive).

Q: For `Oc1[nH]c2ccccc2c1Nn1c(N=N/C=c2/ccc3c(c2)C=NN=3)n[nH]c1=S`, which growth is on record?
A: The growth was 84.5% (inactive).

Q: Which growth does the source give for `Cc1ccc2c(c1)C13C(=C2Br)CCCN1C(=O)c1ccccc13` (stereo not given) here?
A: Its growth is 47.2% (inactive).

Q: With `CCO/C=N/C1=C(C#N)C(c2ccc(Cl)cc2)c2sc3c(CC)cccc3c2O1` (stereo not given) as the molecule, how does the growth read?
A: The growth was 18% (inactive).

Q: How did the growth turn out when `C=C(C=O)[C@@H]1CC[C@]2(COC(C)=O)CC[C@]3(C)C(CC[C@@H]4[C@@]5(C)CC[C@H](OC(C)=O)C(C)(C)[C@@H]5CC[C@]43C)[C@@H]12` (stereo not given in full) was run?
A: Its growth is -25.8% (active).

Q: With `O=C(O)c1ccc(-n2cc(CNc3cc(F)c(F)c(F)c3)c(-c3ccc(F)cc3)n2)cc1` as the molecule, how does the growth read?
A: The growth was 78.1% (inactive).

Q: For `COc1cc2nc(Cl)nc(Nc3cccc(C4=Nc5c(N)nc(N)nc5NC(c5ccc(Cl)cc5)C4)c3)c2cc1OC` (stereo not given), which growth is on record?
A: Its growth is -8.05% (active).

Q: How did the growth turn out when `CNC(=O)c1cc(N2CCc3cc(NC(=O)Nc4ccc(Cl)c(C(F)(F)F)c4)ccc32)ccn1` was run?
A: Its growth is 45.8% (inactive).

Q: For `N=c1c2cc(-c3ccccc3)oc2ncn1/N=C/c1ccc(Br)cc1`, which growth is on record?
A: The growth was 30.1% (inactive).

Q: Which growth does the source give for `NC(N)=Nc1ccc(Oc2cccc(NC(N)=Nc3ccc(Br)c(C(F)(F)F)c3)c2)cc1` here?
A: Its growth is 4.94% (active).

Q: How did the growth turn out when `CN(Cc1ccccc1)S(=O)(=O)/N=C1\NC(=O)NC1=C(Cl)Cl` was run?
A: The growth was -0.359% (active).

Q: `COc1ccc(S(=O)(=O)NCCCNc2nccc(-c3[nH]c(-c4ccccc4)nc3-c3ccc(Cl)c(O)c3)n2)cc1` was tested. Which growth did it give?
A: Its growth is 61.9% (inactive).

Q: For `O=C(CN1CCN(c2cc(=O)n(-c3ccccc3)c3ccccc23)CC1)Nc1nc(-c2ccc(Cl)cc2)cs1`, which growth is on record?
A: Its growth is 56.8% (inactive).

Q: `CC(=O)c1nnn(-c2c(C(=O)n3nc(C)cc3C)sc(=S)n2-c2ccccc2)c1C` was tested. Which growth did it give?
A: The growth was 109% (inactive).

Q: Which growth does the source give for `O=C1[C@H]2Cc3c([nH]c4ccccc34)[C@@H](c3ccc(Br)cc3)N2C(=O)CN1C1CCN(CC2CCCCC2)CC1` here?
A: Its growth is -67.6% (active).

Q: With `NS(=O)(=O)c1ccc(Nc2nc(Nc3ccccc3)nc3nnc(SCC(=O)NC4CCCCC4)n23)cc1` as the molecule, how does the growth read?
A: Its growth is 97.7% (inactive).

Q: For `Cn1ccnc1C(=O)/C=C/C=C/c1ccc(C(=O)Nc2ccc(F)cc2)cc1`, which growth is on record?
A: The growth was 10.8% (inactive).

Q: For `O=C1[C@H]2Cc3c([nH]c4ccccc34)[C@@H](c3ccc(Cl)cc3)N2C(=O)CN1C1CCN(Cc2ccccc2)CC1`, which growth is on record?
A: The growth was 10.4% (inactive).

Q: How did the growth turn out when `NC(N)=Nc1ccc(Oc2cccc(Nc3ccc(Br)c(C(F)(F)F)c3)c2)cn1` was run?
A: Its growth is -50.7% (active).

Q: `CCn1c2ccccc2c2cc(-n3nncc3-c3ccccc3)ccc21` was tested. Which growth did it give?
A: Its growth is 10.4% (inactive).

Q: `CN1CCN(Cc2ccc(NC(=O)c3cncc(C#Cc4cnc5ccc(OCC(C)(C)O)nn45)c3)cc2C(F)(F)F)CC1` was tested. Which growth did it give?
A: The growth was -7.52% (active).

Q: How did the growth turn out when `Cc1ccc(-n2c(/C=C3\C(=O)Nc4ccccc43)ccc2CO)cc1` was run?
A: Its growth is 46.6% (inactive).

Q: `Cc1c(F)cc(C(N)=O)cc1NCC(=O)Nc1ccc([N+](=O)[O-])cc1` was tested. Which growth did it give?
A: Its growth is 107% (inactive).

Q: With `CCOC(=O)c1c(N)c(C#N)cn1-c1cc(OC)c(OC)c(OC)c1` as the molecule, how does the growth read?
A: Its growth is 105% (inactive).

Q: `O=c1[nH]c(Sc2sc3ccc(Cl)cc3c2CBr)nc(=S)[nH]1` was tested. Which growth did it give?
A: Its growth is 7.03% (active).

Q: With `CC(=O)c1ccc(Nc2nc(SCC(C)C)nc(-c3ccccc3)c2C#N)cc1` as the molecule, how does the growth read?
A: The growth was 110% (inactive).

Q: Which growth does the source give for `CS(=O)(=O)c1ncc(-c2ccccc2)cn1` here?
A: The growth was 70.9% (inactive).

Q: How did the growth turn out when `CNC(=O)c1c(NC(=O)c2ccccc2C(F)(F)F)sc2c1CCC(=O)C2` was run?
A: The growth was 29% (inactive).

Q: `NC(N)=Nc1ccc(Nc2cccc(Oc3ccc(Cl)c(C(F)(F)F)c3)c2)cn1` was tested. Which growth did it give?
A: Its growth is -49.9% (active).

Q: With `CC(C)c1ccc(NCc2cn(-c3ccc(C(=O)O)cc3)nc2-c2cc(C(F)(F)F)cc(C(F)(F)F)c2)cc1` as the molecule, how does the growth read?
A: Its growth is 101% (inactive).

Q: `COc1cc2nc(Cl)nc(Nc3cccc(C4=Nc5c(N)nc(N)nc5NC(c5ccccc5)C4)c3)c2cc1OC` (stereo not given) was tested. Which growth did it give?
A: Its growth is -1.18% (active).
